Compound activity deposited in PubChem BioAssay by National Center for Advancing Translational Sciences (NCATS).
GoLoco inh red: blocks human Gai1 binding to RGS12 GoLoco peptide, red readout; Gai1:RGS12 GoLoco peptide FP, rhodamine, 10 min; Potency, µM (doses to about 61.6 µM), without a hit: at the top dose activity, negative = inhibition, actives largely listed as inhibitors; 230,000 compounds, 0.44% hits; active means well fitted inhibition curve with a large enough effect, not every such curve was filed as active; inactive means no such curve, though single readings can be large or run the other way; further: nearly all actives have a fitted effect of over 30% in size
Target sequence (P63096 whole entry, looked up): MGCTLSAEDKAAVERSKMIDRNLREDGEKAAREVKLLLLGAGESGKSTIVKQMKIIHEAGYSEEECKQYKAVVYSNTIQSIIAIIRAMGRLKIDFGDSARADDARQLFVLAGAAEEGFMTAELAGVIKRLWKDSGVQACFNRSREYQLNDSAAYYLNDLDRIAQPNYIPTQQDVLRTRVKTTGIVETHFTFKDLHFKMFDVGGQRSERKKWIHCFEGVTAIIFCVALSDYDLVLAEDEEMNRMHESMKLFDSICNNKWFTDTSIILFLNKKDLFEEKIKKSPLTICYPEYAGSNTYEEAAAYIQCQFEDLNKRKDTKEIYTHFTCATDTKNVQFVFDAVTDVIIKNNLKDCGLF
Tau fibril FP: blocks human tau fibril formation measured by polarization; AID 1468; P10636; K18 P301L tau heparin fibrillization, Alexa594 FP, 6 h; 280,000 compounds, 0.39% hits; Potency, µM (titrated, usually from 57.7 µM), for the others: top-dose activity, negative = inhibition, actives largely listed as inhibitors; further: nearly all actives have a fitted effect of over 55% in size
Target sequence (P10636 561-689 P618L limits assumed): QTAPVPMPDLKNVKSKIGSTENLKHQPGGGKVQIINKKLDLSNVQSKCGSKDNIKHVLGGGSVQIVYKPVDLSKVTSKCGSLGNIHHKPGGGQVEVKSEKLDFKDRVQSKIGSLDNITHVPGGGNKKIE
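Quantitative HTS format: compounds meet 15 uM recombinant K18 P301L tau and Alexa 594-tau tracer in 100 mM sodium acetate pH 7; 20 uM heparin triggers fibrillization at 37 C over 6 hr; FP gives the signal.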
Tau fluor counter: counter-screen for tau fibril formation inhibitors. 280,000 compounds, 0.93% hits. tau K18 P301L Alexa594 fluorescence, heparin fibrillization. AID 1463. Potency, µM (titrated, usually from 57.7 µM), without a hit: at the highest dose activity change, negative = decrease; further: nearly all actives have a fitted effect of over 55% in size
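Human tau K18 P301L (15 uM unlabeled, 0.24 uM Alexa 594-labeled) in 100 mM sodium acetate pH 7 with 20 uM heparin, 6 hr at 37 C. ThT 30 uM added, 1 hr ambient; Alexa 594 FP and total fluorescence read at 555/632 nm.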
JMJD2E inh: inhibitors of human JMJD2E histone demethylase; B2RXH2; JMJD2E catalytic domain, FDH-coupled NADH fluorescence (FDH is formaldehyde dehydrogenase); Potency, µM (series often up to 57.1 µM), for inactives: at the top dose activity change, negative = inhibition, most hits filed as inhibitors; 230,000 compounds, 1.6% hits; active means well fitted inhibition curve with a large enough effect, not every such curve was filed as active; inconclusive means small, poorly fitted or top-dose-only effect, or another doubt; inactive means no such curve, though single readings can be large or run the other way;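 further: 0% = wells with enzyme and -100% = buffer wells without enzyme; nearly all actives have a fitted effect of over 50% in size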
Tau ThT inhib: inhibitors of human tau fibril formation, thioflavin T binding | Potency, µM (titrated, usually from 57.4 µM), inactives show top-dose activity, negative = inhibition, actives largely listed as inhibitors | recombinant tau K18 P301L (four-repeat tau fragment), heparin-induced fibrillization, ThT fluorescence | 270,000 compounds, 2.1% hits | AID 1460 | P10636; further: nearly all actives have a fitted effect of over 55% in size
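Heparin-induced (20 uM) aggregation of recombinant human K18 P301L tau, 15 uM unlabeled with 0.24 uM labeled, pH 7 acetate buffer, 6 hr at 37 C with compound. Fibrils quantified by 30 uM ThT fluorescence after 1 hr ambient incubation.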
An asterisk follows results filed as active; ? = inconclusive; . = no result shown; ! = a repeat was not active; [ ] = dose if it differs, or a comment. Hits are enriched below; roughly 3.4% of the tested compounds scored in any of these assays. Unless noted, the call rests on the fitted dose curve; in most records, active means well fitted curve in the direction sought with a large enough effect; inconclusive means small, poorly fitted or top-dose-only effect, or another doubt; inactive means no such curve, though single readings can be large; an effect the other way counts as inactive or inconclusive. Unless noted, on the % scale 0 is the no-effect control and ±100 the full control effect; potency means the concentration at half of the fitted maximal effect.

SMILES | GoLoco inh red | Tau fibril FP | Tau fluor counter | JMJD2E inh | Tau ThT inhib
CC1CC(=O)O1 (centres undefined) | -6.9% | . | . | . | .
Cc1[nH]n(-c2ccccc2)c(=O)c1C(c1cccc([N+](=O)[O-])c1O)c1c(C)[nH]n(-c2ccccc2)c1=O | 8.0% | -9.4% | ? | -0.2% | 7.94µM*
C/C(=N\Nc1cccc2ccccc12)c1c(O)n(Cc2ccccc2)c(=O)[nH]c1=O | 92.0% | ? | ? | ? | 17.8µM*
CCn1c(NN=O)nc2ccccc21 | 4.6% | -1.6% | -11.3% | ? | 28.2µM*
CCOC(=O)c1sc(N=Nc2c(O)[nH]c(=O)[nH]c2=O)c(C(=O)OCC)c1C | 56.3% | 6.9% | 3.0% | 0.4% | 3.4%
O=C(O)Cc1cccnc1C(=O)O | 2.8% | -10.5% | -7.6% | 1.58µM* | ?
O=C1NC(=O)N(CCc2ccc(F)cc2)C(=O)/C1=C/c1ccco1 | 122.2% | ? | ? | -14.5% | 10µM*
CCC(=O)Oc1ccc2c(c1)CCC1C2CC[C@]2(C)C(OC(=O)CC)CCC12 (some centres undefined) | -25.0% | 9.5% | -18.4% | . | ?
COc1cc2c3cc1Oc1c(O)c(OC)cc4c1[C@@H](Cc1ccc(cc1)Oc1cc(ccc1O)C[C@H]3N(C)CC2)N(C)CC4 | 6.9%[14.2 µM] | . | . | . | .
Oc1ccc(Cl)cc1Cc1cc(Cl)ccc1O | 7.4% | ? | 11.2µM*[quencher] | -4.4% | ?
N#CC(Cl)Cl | -5.4% | . | . | . | .
CN(C)C1C(=O)C(C(N)=O)=C(O)[C@@]2(O)C(=O)C3=C(O)c4c(O)cccc4[C@](C)(O)C3C(O)C12 (some centres undefined) | -4.2% | ? | ? | 8.91µM* | ?
C=CCn1c(O)c(C(C)=Nc2ccc(N(CC)CC)cc2)c(=O)[nH]c1=O | -12.5% | -4.3% | -13.9% | ? | ?
O=C(NCc1ccc2c(c1)CCN2C(=O)c1ccccc1)Nc1cccc(C(F)(F)F)c1 | . | ? | ? | . | 2.1%
CN(C)c1ccc(N(C)C)cc1 | 5.0% | . | . | . | .
CCOc1ccc(N2C(=O)NC(=O)/C(=C\c3cc(OC)c(OC)cc3[N+](=O)[O-])C2=O)cc1 | -19.6% | ? | -23.5% | . | 14.1µM*
COc1ccc(-n2[nH]c3c4c(ncc3c2=O)CCCCC4)cc1 | 5.9% | ? | -17.2% | . | ?
O=C1NC(=O)C(=Cc2ccc(Oc3ccc([N+](=O)[O-])cc3)cc2)C(=O)N1 | 8.2% | ? | -8.4% | 6.3% | 12.6µM*
CC(Cl)CCl (centres undefined) | 2.8% | . | . | . | .
C[n+]1cccc(C(=O)NCC2CCCO2)c1 (centres undefined) | 1.78µM* | 4.4% | 7.4% | ? | 4.2%
CCOc1ccccc1-n1c(O)c(C=Nc2ccc(N(CC)CC)cc2)c(=O)[nH]c1=O | 58.2% | -10.4% | -29.9% | -18.3% | ?
CC1=NN(c2ccc(S(=O)(=O)O)cc2C)C(=[OH+])[C@H]1N=Nc1cc(S(=O)(=O)O)ccc1C(=O)O.O.[Cr] | 9.9%[14.2 µM] | . | . | . | .
CC(C)C[C@H]1C(=O)N2CCC[C@H]2[C@]2(O)O[C@](NC(=O)[C@@H]3C=C4c5cccc6[nH]c(Br)c(c56)CC4N(C)C3)(C(C)C)C(=O)N12 (some centres undefined) | 10.8% | 0.5% | ? | ? | ?
Nc1nc(N)c(N=Nc2ccc([As](=O)(O)O)cc2)c(=O)[nH]1 | 0.1%[14.2 µM] | . | . | . | .
CCCN1CCc2cc(O)cc3c2C1Cc1ccc(O)c(O)c1-3 (centres undefined) | 9.7% | 35.5µM* | 15.8µM*[quencher] | ? | 15.8µM*
SMILES | GoLoco inh red | Tau fibril FP | Tau fluor counter | JMJD2E inh | Tau ThT inhib
Cc1ccc(N2C(=O)NC(=O)/C(=C\c3ccc([N+](=O)[O-])o3)C2=O)cc1 | 193.6% | ? | -14.9% | -9.0% | 22.4µM*
CN(C)[C@@H]1C(=O)C(C(N)=O)=C(O)[C@@]2(O)C(=O)C3=C(O)c4c(O)cccc4[C@@](C)(O)[C@H]3[C@H](O)[C@@H]12 | -33.0% | 11.2µM* | ? | ? | 6.31µM*
CC[C@]1(OC(=O)CN)C(=O)OCc2c1cc1n(c2=O)Cc2cc3ccccc3nc2-1 | 13.4%[14.2 µM] | . | . | . | .
O=C(Nc1ccc([As](=O)(O)O)cc1)Nc1cccc(Cl)c1Cl | 2.1%[14.2 µM] | . | . | . | .
FC(F)=C(F)CCSc1ncn[nH]1 | 8.3% | 6.2% | 10.4% | 4.47µM* | 4.8%
c1ccc(NNc2ccccc2)cc1 | 10.1% | . | . | . | .
O=C(O)[C@@H]1[C@H](C(=O)O)[C@]2(Cl)C(Cl)=C(Cl)[C@@]1(Cl)C2(Cl)Cl | -9.6%[14.2 µM] | . | . | . | .
CC1CCCN(c2ccc(C(=O)N3CCC4(CC3)OCCO4)cc2[N+](=O)[O-])C1 (centres undefined) | -4.3% | -1.6% | 2.8% | 3.3% | -11.9%
c1nc(N2CC2)c2cnn([C@@H]3CCCCO3)c2n1 | 2.3%[14.2 µM] | . | . | . | .
O=S(=O)(NCCO)c1cc[c]([Sb])cc1 | 5.2%[14.2 µM] | . | . | . | .
CC(C)=CCCC1(C)C=Cc2c(O)c3c(c(CC=C(C)C)c2O1)OC12C(=CC4CC1C(C)(C)OC2(C/C=C(/C)C(=O)O)C4=O)C3=O (centres undefined) | 0.4% | ? | -15.8% | ? | 22.4µM*
CCC1=C(C[C@H]2NCCc3cc(OC)c(OC)cc32)C[C@H]2c3ccccc3CCN2C1 | 9.9%[14.2 µM] | . | . | . | .
CCCc1cc2c(n1Cc1ccco1)C(C)C1CN(C(=O)c3ccccc3)C(C)(C(=O)OC)C21 (centres undefined) | 55.7% | ? | -12.0% | ? | 22.4µM*
CCn1cc(C(=O)O)c(=O)c2cc(F)c(N3CCNCC3)cc21 | 9.9% | 8.1% | -5.5% | 15.8µM* | -3.2%
COc1ccccc1N1C(=O)NC(=O)/C(=C\c2cnn(-c3ccccc3)c2)C1=O | 19.4% | -6.0% | -4.4% | -16.9% | ?
C[C@H]1CC[C@@]2(NC1)O[C@@H]1C[C@@H]3[C@@H]4CC=C5C[C@@H](O)CC[C@]5(C)[C@@H]4CC[C@]3(C)[C@H]1[C@@H]2C | 3.5%[14.2 µM] | . | . | . | .
CN(C)C(=O)Cl | -24.5% | . | . | . | .
Cc1ccc(/C=C2\C(=O)NC(=S)N(c3ccccc3F)C2=O)s1 | 317.6% | 1.2% | ? | -1.0% | 17.8µM*
O=C(CSc1ncnc2c1nnn2-c1ccc(F)cc1)NCC1CCCO1 (centres undefined) | 1.8% | 0.0% | -8.4% | 0.3% | ?
Clc1nc(Cl)nc(Nc2ccccc2Cl)n1 | -3.7% | . | . | . | .
O=C(O)CCn1cc(C=C2C(=O)NC(=S)NC2=O)c(-c2ccccc2)n1 | 28.2µM* | 6.7% | 5.1% | 1.3% | 6.5%
CC(=O)O[C@H]1C(=O)[C@@]2(C)C([C@H](OC(=O)c3ccccc3)[C@]3(O)C[C@H](OC(=O)[C@H](O)[C@@H](NC(=O)c4ccccc4)c4ccccc4)C(C)=C1C3(C)C)[C@]1(OC(C)=O)CO[C@@H]1C[C@@H]2OC(=O)[C@H](C)NC(=O)c1ccc(-c2c3ccc(=O)cc-3oc3cc(O)ccc23)c(C(=O)O)c1 (some centres undefined) | 2µM* | -3.2%[11.6 µM] | ? | . | ?
Cc1ccc(OP(=O)(Oc2ccc(C)cc2)N2C=Cc3ccccc3[C@H]2C#N)cc1 | 4.4%[14.2 µM] | . | . | . | .
O=C(OCC(=O)c1ccc([N+](=O)[O-])cc1)/C(=C\c1ccc(Cl)cc1)NC(=O)c1ccccc1 | 33.0% | -7.8% | ? | -17.8% | 12.6µM*
COc1cccc(N2C(=O)NC(=O)/C(=C/c3ccc([N+](=O)[O-])s3)C2=O)c1 | 78.2% | -94.9% | -50.8% | 25.1µM* | .
CC(C)[C@@]1(NC(=O)[C@@H]2C=C3c4cccc5[nH]cc(c45)C[C@H]3N(C)C2)O[C@@]2(O)[C@@H]3CCCN3C(=O)[C@H](Cc3ccccc3)N2C1=O | -13.3% | ? | ? | ? | 12.6µM*
